In PubChem BioAssay (EPA / NIEHS):
Records with an inconclusive call do not appear. Active and inactive are the calls of the source. The calls were made as follows: active = hit-call score of the fitted dose curve at least 0.9, where 1 is the maximum; inconclusive = response in the unintended direction; inactive = score below 0.9.

Target: human Retinoid X Receptor beta (RXRb), RXRB (gene 6257) (UniProt P28702)
Assay: ATG_RXRb_TRANS: Attagene TRANS-FACTORIAL HepG2 Assay for human Retinoid X Receptor beta (RXRb) (AID 2283013)
Protocol: ATG_TRANS is a cell-based, multiplexed-readout assay that uses HepG2, a human liver cell line, with measurements taken at 24 hours after chemical dosing in a 24-well plate.ATG_RXRb_TRANS is one of 30 assay component(s) measured or calculated from the ATG_TRANS assay. It is designed to make measurements of mRNA induction, a form of inducible reporter, as detected with fluorescence intensity signals by Reverse transcription polymerase chain reaction (RT-PCR) and Capillary electrophoresis technology.Data from the assay component ATG_RXRb_TRANS was analyzed into 1 assay endpoint. This assay endpoint, ATG_RXRb_TRANS, was analyzed in the positive analysis fitting direction relative to DMSO as the negative control and baseline of activity. Using a type of inducible reporter, measures of mRNA for gain-of-signal activity can be used to understand the reporter gene at the transcription factor-level as they relate to the gene RXRB. Furthermore, this assay endpoint can be referred to as a primary readout, because this assay has produced multiple assay endpoints where this one serves a reporter gene function. To generalize the intended target to other relatable targets, this assay endpoint is annotated to the nuclear receptor intended target family, where the subfamily is non-steroidal.
Human liver HepG2 cells are transiently transfected with multiple reporter transcription units (MRTUs) in 6-well plates using FuGene 6 reagent (Roche; 3 ml FuGene/1 mg DNA). The MRTU constructs are regulated by a cis-regulating element (promoter). […] A major difference between the CIS and TRANS system is that in CIS activities of endogenous TFs are measured, whereas the TRANS assay evaluates changes in activities of exogenous, chimeric NR-Gal4 proteins. […] At the end of 24 hour incubation, total RNA was isolated using TriZol reagent (Invitrogen). The isolated RNA is then reverse-transcribed using oligo(dT) primer and Mo-MLV reverse transcriptase (Invitrogen) with DNAse I (Ambion) treatment for 30 min. The one-tenth of the produced cDNA was amplified by PCR using Taq DNA polymerase (Invitrogen) and two reporter sequence-specific primers. The PCR products were fluorescently labeled by primer extension with 6-arboxyfluorescein (6-FAM) 5'-labeled reporter sequence-specific primer (2 min at 95 C, 20 s at 68 C and 10 min at 72 C) and these products were digested with 5U of HpaI (New England Biolabs) for 2h at 37 C. The fragments were purified using Qiaquick PCR columns (Qiagen), analyzed on an ABI 3130xL genetic analyzer (Applied Biosystems) with peak positions identified by using a set of X-rhodamine (ROX)-labeled MapMarker1000 molecular weight standards (BioVentures). The raw capillary electrophoresis data was processed using Attagraph software (Attagene).

Chain of human Retinoid X Receptor beta (RXRb), RXRB (gene 6257) (P28702 whole entry, looked up): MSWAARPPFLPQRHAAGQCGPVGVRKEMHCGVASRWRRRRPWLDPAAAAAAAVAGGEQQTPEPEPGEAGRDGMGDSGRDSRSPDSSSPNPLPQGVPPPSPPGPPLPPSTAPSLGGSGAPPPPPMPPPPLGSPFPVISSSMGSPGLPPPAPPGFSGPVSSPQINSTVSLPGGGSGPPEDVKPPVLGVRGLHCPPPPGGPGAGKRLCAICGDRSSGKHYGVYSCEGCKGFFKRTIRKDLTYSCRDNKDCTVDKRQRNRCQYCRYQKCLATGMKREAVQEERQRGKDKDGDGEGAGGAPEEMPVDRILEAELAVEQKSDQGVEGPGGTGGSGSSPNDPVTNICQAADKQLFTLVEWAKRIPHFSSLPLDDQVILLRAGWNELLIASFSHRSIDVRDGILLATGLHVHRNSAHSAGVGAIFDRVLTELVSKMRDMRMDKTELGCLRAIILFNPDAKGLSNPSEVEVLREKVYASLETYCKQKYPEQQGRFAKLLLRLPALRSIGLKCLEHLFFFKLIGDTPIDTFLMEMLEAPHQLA

Row | SMILES | outcome | AC50
1 | CC(C)=CCCC(C)=CC=O | inactive | 
2 | Cc1ccc(N)cc1O | inactive | 
3 | CCCCC(CC)COC(=O)CCCCCCCCC(=O)OCC(CC)CCCC (stereo not given) | inactive | 
4 | COc1ccc(-n2nc(C(F)F)cc2-c2ccc(S(C)=O)cc2)cc1 (stereo not given) | inactive | 
5 | Cc1ccc(S(=O)(=O)O)cc1C | inactive | 
6 | C=CCCCCCCCCC(=O)O |  | 74.8 µM (active)
7 | COC(=O)c1ccccc1O |  | 2.1 µM (active)
8 | CCCCCCc1ccc(O)cc1O |  | 24.2 µM (active)
9 | CC(C)CCCCCCCOC(=O)CCCCC(=O)OCCCCCCCC(C)C |  | 100 µM (active)
10 | O=C(NS(=O)(=O)/C=C/c1ccccc1)c1ccc(F)cc1Cl | inactive | 
11 | Cc1c(-c2cccnc2)c2ccccc2n1CCCCC(=O)O | inactive | 
12 | Clc1nc(Cl)c(Cl)c(Cl)c1Cl | inactive | 
13 | CC(=O)OC[C@H]1O[C@@](COC(C)=O)(O[C@H]2O[C@H](COC(C)=O)[C@@H](OC(C)=O)[C@H](OC(C)=O)[C@H]2OC(C)=O)[C@@H](OC(C)=O)[C@@H]1OC(C)=O | inactive | 
14 | CCOC(=O)CC(CC(=O)OCC)(OC(C)=O)C(=O)OCC | inactive | 
15 | O=C(OC[C@H]1O[C@@H](OC(=O)c2cc(O)c(O)c(OC(=O)c3cc(O)c(O)c(O)c3)c2)[C@H](OC(=O)c2cc(O)c(O)c(OC(=O)c3cc(O)c(O)c(O)c3)c2)[C@@H](OC(=O)c2cc(O)c(O)c(OC(=O)c3cc(O)c(O)c(O)c3)c2)[C@@H]1OC(=O)c1cc(O)c(O)c(OC(=O)c2cc(O)c(O)c(O)c2)c1)c1cc(O)c(O)c(OC(=O)c2cc(O)c(O)c(O)c2)c1 | inactive | 
16 | CC(=O)OCCC(C)C | inactive | 
17 | O=C(O)CCN(C1(C(=O)NO)CCCC1)S(=O)(=O)c1ccc(Oc2ccc(F)cc2)cc1 | inactive | 
18 | CNS(=O)(=O)c1cc(C(=O)N2CCC(CCN3C4CCC3CC(n3c(C)nc5ccccc53)C4)(c3cccc(F)c3)CC2)c(Cl)cc1F (stereo not given) | inactive | 
19 | CC(C)c1cccc(C(C)C)c1N1C(=O)c2ccc(O)cc2C1=O | inactive | 
20 | CCOC(=O)COc1ccc2c(c1)CC(NCC(O)c1cccc(Cl)c1)CC2 (stereo not given) | inactive | 

Row | SMILES | outcome | AC50
21 | CCCCC(CC)COC(=O)c1ccc(C(=O)OCC(CC)CCCC)cc1 (stereo not given) |  | 49.7 µM (active)
22 | CCCN(C1CCN(C(=O)C2CCNCC2)CC1)[C@@H]1CCc2ccc(OC)cc2C1 | inactive | 
23 | CC(C)CCCCCCOC(=O)c1ccc(C(=O)OCCCCCCC(C)C)c(C(=O)OCCCCCCC(C)C)c1 |  | 63.2 µM (active)
24 | C=CC(=C)CCC=C(C)C | inactive | 
25 | CC(C)CCO | inactive | 
26 | Cn1cnc([N+](=O)[O-])c1Sc1ncnc2nc[nH]c12 | inactive | 
27 | C1=CCCC=CCCC=CCC1 |  | 63.5 µM (active)
28 | O=C(O)c1cccc(Oc2ccccc2)c1 | inactive | 
29 | Cc1[nH]cnc1C[C@H]1CCc2c(C)c3ccccc3n2C1=O | inactive | 
30 | CC1(C)C(=O)N(Br)C(=O)N1Br | inactive | 
31 | COc1ccc2sc(C(=O)Nc3nnn[nH]3)c(OC(C)C)c2c1 | inactive | 
32 | O=C1OC(=O)C2C3C=CC(C3)C12 (stereo not given) | inactive | 
33 | CC(O)CN(CCN(CC(C)O)CC(C)O)CC(C)O (stereo not given) | inactive | 
34 | CC[C@H]1OC(=O)[C@H](C)[C@@H](O[C@H]2C[C@@](C)(OC)[C@@H](O)[C@H](C)O2)[C@H](C)[C@@H](O[C@@H]2O[C@H](C)C[C@H](N(C)C)[C@H]2O)[C@](C)(O)C[C@@H](C)C(=O)[C@H](C)[C@@H](O)[C@]1(C)O | inactive | 
35 | CCCC(=O)OCC | inactive | 
36 | O=C(CCCCCCCCc1cccnc1)N1CCC(C=C(c2ccccc2)c2ccccc2)CC1 | inactive | 
37 | COC(=O)c1c(Cl)c(Cl)c(C(=O)OC)c(Cl)c1Cl |  | 30.8 µM (active)
38 | CC(C)CC(C)(O)C#CC(C)(O)CC(C)C (stereo not given) | inactive | 
39 | Cn1c(=O)cc(Oc2ccc(F)cc2F)c2cnc(NCC(C)(C)O)nc21 | inactive | 
40 | CCNc1ccccc1 | inactive | 
